PubChem BioAssay AID1159580 (chemical genetic matrix, 2015)
“And” between values parts separate entries of the source, which are not always exact repeats. Identical values can stand only once. Among all 5,500 compounds or so, about 2,000 (36%) were called active. Another 18% or so got no clear call; they are omitted. Some of the results follow. Values without a mark were called inactive. Rule as the data show it: active = normalized growth mostly below about 0.91 (no sharp cut-off); inconclusive = no clear call, values can overlap the other calls; inactive = mostly above about 0.92.

Test: chemical genetic growth profiling, strain panel (AID 1159580);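 also: tested at 20 µM; growth read once vehicle control cultures reached saturation at 30 °C; 1 = growth at the plate median or of vehicle wells; lower values mean less growth of the strain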
Details: growth OD

In the case of CC(COc1ccccc1)N(CCCl)Cc1ccccc1 (stereo unspecified), the normalized growth (S. cerevisiae deletion strains, locus YJR075W, strain HOC1, hits give low values) is reported as 1.02, the normalized growth (S. cerevisiae deletion strains, locus YKL009W, strain mrt4, hits give low values) is reported as 1.04 and the normalized growth (S. cerevisiae deletion strains, locus YKL068W, hits give low values) is reported as 1.02. For the same molecule, the normalized growth (S. cerevisiae deletion strains, locus YKL085W, strain MDH1 (second series), hits give low values) was 1.01, the normalized growth (S. cerevisiae deletion strains, locus YKL085W, strain MDH1, hits give low values) was 1.01 and the normalized growth (S. cerevisiae deletion strains, locus YKL160W, strain elf1, hits give low values) was 0.931. The normalized growth (S. cerevisiae deletion strains, locus YKL190W, strain CNB1, hits give low values) was 1.01, the normalized growth (S. cerevisiae deletion strains, locus YKR001C, strain vps1, hits give low values) was 0.996 and the normalized growth (S. cerevisiae deletion strains, locus YKR026C, strain gcn3, hits give low values) was 0.985. It also gave a normalized growth (S. cerevisiae deletion strains, locus YKR091W, strain srl3, hits give low values) of 0.978, a normalized growth (S. cerevisiae deletion strains, locus YLL001W, strain dnm1, hits give low values) of 1.03 and a normalized growth (S. cerevisiae deletion strains, locus YLL026W, hits give low values) of 0.976. For the same molecule, the normalized growth (S. cerevisiae deletion strains, locus YLL041C, strain sdh2, hits give low values) was 0.979, the normalized growth (S. cerevisiae deletion strains, locus YLR027C, strain aat2, hits give low values) was 0.924 (active) and the normalized growth (S. cerevisiae deletion strains, locus YLR039C, strain RIC1, hits give low values) was 0.939. For the same molecule, the normalized growth (S. cerevisiae deletion strains, locus YLR058C, strain SHM2, hits give low values) was 1.01, the normalized growth (S. cerevisiae deletion strains, locus YLR102C, strain apc9, hits give low values) was 1.01 and the normalized growth (S. cerevisiae deletion strains, locus YLR113W, strain HOG1, hits give low values) was 0.977. The normalized growth (S. cerevisiae deletion strains, locus YLR221C, strain rsa3, hits give low values) was 0.995, the normalized growth (S. cerevisiae deletion strains, locus YLR258W, strain gsy2, hits give low values) was 0.95 and the normalized growth (S. cerevisiae deletion strains, locus YLR262C, strain YPT6 (second series), hits give low values) was 0.897. For the same molecule, the normalized growth (S. cerevisiae deletion strains, locus YLR262C, strain YPT6, hits give low values) was 0.977, the normalized growth (S. cerevisiae deletion strains, locus YLR268W, strain sec22, hits give low values) was 1.04 and the normalized growth (S. cerevisiae deletion strains, locus YLR320W, strain mms22, hits give low values) was 0.985. For the same molecule, the normalized growth (S. cerevisiae deletion strains, locus YLR330W, strain CHS5, hits give low values) was 1.01, the normalized growth (S. cerevisiae deletion strains, locus YLR342W, strain FKS1 (second series), hits give low values) was 0.974 and the normalized growth (S. cerevisiae deletion strains, locus YLR342W, strain FKS1, hits give low values) was 0.989. For the same molecule, the normalized growth (S. cerevisiae deletion strains, locus YLR357W, strain rsc2, hits give low values) was 0.969, the normalized growth (S. cerevisiae deletion strains, locus YLR370C, strain arc18, hits give low values) was 0.963 and the normalized growth (S. cerevisiae deletion strains, locus YLR371W, strain rom2, hits give low values) was 1.02. The normalized growth (S. cerevisiae deletion strains, locus YLR384C, strain iki3, hits give low values) was 0.999, the normalized growth (S. cerevisiae deletion strains, locus YLR418C, strain cdc73, hits give low values) was 0.97 and the normalized growth (S. cerevisiae deletion strains, locus YML016C, strain PPZ1, hits give low values) was 1. For the same molecule, the normalized growth (S. cerevisiae deletion strains, locus YML032C, strain rad52, hits give low values) was 1.02, the normalized growth (S. cerevisiae deletion strains, locus YML120C, strain ndi1, hits give low values) was 1.01 and the normalized growth (S. cerevisiae deletion strains, locus YML124C, strain tub3, hits give low values) was 1.01. The normalized growth (S. cerevisiae deletion strains, locus YMR058W, strain fet3, hits give low values) was 0.95, the normalized growth (S. cerevisiae deletion strains, locus YMR078C, strain ctf18, hits give low values) was 1.02 and the normalized growth (S. cerevisiae deletion strains, locus YMR125W, strain sto1, hits give low values) was 0.987. The normalized growth (S. cerevisiae deletion strains, locus YMR129W, hits give low values) was 0.959, the normalized growth (S. cerevisiae deletion strains, locus YMR205C, strain PFK2, hits give low values) was 0.969 and the normalized growth (S. cerevisiae deletion strains, locus YMR223W, strain ubp8, hits give low values) was 0.99. The normalized growth (S. cerevisiae deletion strains, locus YMR231W, strain pep5, hits give low values) was 0.996, the normalized growth (S. cerevisiae deletion strains, locus YMR263W, strain SAP30, hits give low values) was 1.01 and 0.995 and the normalized growth (S. cerevisiae deletion strains, locus YMR307W, strain GAS1, hits give low values) was 1.01 and 1. For the same molecule, the normalized growth (S. cerevisiae deletion strains, locus YNL067W, strain RPL9B, hits give low values) was 1.03, the normalized growth (S. cerevisiae deletion strains, locus YNL071W, strain lat1, hits give low values) was 0.918 (active) and the normalized growth (S. cerevisiae deletion strains, locus YNL128W, strain TEP1, hits give low values) was 1.01. The normalized growth (S. cerevisiae deletion strains, locus YNL153C, strain GIM3, hits give low values) was 1.02, the normalized growth (S. cerevisiae deletion strains, locus YNL175C, strain NOP13, hits give low values) was 0.996 and the normalized growth (S. cerevisiae deletion strains, locus YNL183C, strain NPR1, hits give low values) was 0.919. For the same molecule, the normalized growth (S. cerevisiae deletion strains, locus YNL197C, strain WHI3, hits give low values) was 1.01, the normalized growth (S. cerevisiae deletion strains, locus YNL209W, strain ssb2, hits give low values) was 0.953 and the normalized growth (S. cerevisiae deletion strains, locus YNL224C, strain SQS1, hits give low values) was 0.984. It also gave a normalized growth (S. cerevisiae deletion strains, locus YNL233W, strain BNI4, hits give low values) of 1.01, a normalized growth (S. cerevisiae deletion strains, locus YNL248C, strain rpa49, hits give low values) of 0.894 and a normalized growth (S. cerevisiae deletion strains, locus YNL250W, strain rad50, hits give low values) of 1. It also gave a normalized growth (S. cerevisiae deletion strains, locus YNL271C, strain bni1, hits give low values) of 1.01, a normalized growth (S. cerevisiae deletion strains, locus YNL298W, strain CLA4, hits give low values) of 1 and a normalized growth (S. cerevisiae deletion strains, locus YNL307C, strain MCK1, hits give low values) of 1. For the same molecule, the normalized growth (S. cerevisiae deletion strains, locus YNL322C, strain KRE1 (second series), hits give low values) was 0.923, the normalized growth (S. cerevisiae deletion strains, locus YNL322C, strain KRE1, hits give low values) was 1.01 and the normalized growth (S. cerevisiae deletion strains, locus YNR049C, strain mso1, hits give low values) was 0.975. The normalized growth (S. cerevisiae deletion strains, locus YNR052C, strain pop2, hits give low values) was 1.01, the normalized growth (S. cerevisiae deletion strains, locus YOL006C, strain TOP1, hits give low values) was 1.07 and the normalized growth (S. cerevisiae deletion strains, locus YOL012C, strain htz1) was 0.857. The normalized growth (S. cerevisiae deletion strains, locus YOL147C, strain pex11, hits give low values) was 1.01, the normalized growth (S. cerevisiae deletion strains, locus YOR001W, strain rrp6, hits give low values) was 0.996 and the normalized growth (S. cerevisiae deletion strains, locus YOR061W, strain CKA2, hits give low values) was 1.01. It also gave a normalized growth (S. cerevisiae deletion strains, locus YOR069W, strain VPS5, hits give low values) of 1.01, a normalized growth (S. cerevisiae deletion strains, locus YOR070C, strain gyp1, hits give low values) of 0.979 and a normalized growth (S. cerevisiae deletion strains, locus YOR080W, strain dia2, hits give low values) of 0.995. For the same molecule, the normalized growth (S. cerevisiae deletion strains, locus YOR083W, strain WHI5 (second series), hits give low values) was 0.987, the normalized growth (S. cerevisiae deletion strains, locus YOR083W, strain WHI5, hits give low values) was 0.9 and the normalized growth (S. cerevisiae deletion strains, locus YOR106W, strain vam3, hits give low values) was 0.89. For the same molecule, the normalized growth (S. cerevisiae deletion strains, locus YOR136W, strain idh2, hits give low values) was 1, the normalized growth (S. cerevisiae deletion strains, locus YOR144C, strain elg1, hits give low values) was 1.02 and the normalized growth (S. cerevisiae deletion strains, locus YOR184W, strain ser1, hits give low values) was 0.954. The normalized growth (S. cerevisiae deletion strains, locus YOR231W, strain MKK1, hits give low values) was 0.99, the normalized growth (S. cerevisiae deletion strains, locus YOR265W, strain rbl2, hits give low values) was 0.997 and the normalized growth (S. cerevisiae deletion strains, locus YOR270C, strain vph1, hits give low values) was 0.838. For the same molecule, the normalized growth (S. cerevisiae deletion strains, locus YOR290C, strain snf2, hits give low values) was 0.898, the normalized growth (S. cerevisiae deletion strains, locus YOR316C, strain cot1, hits give low values) was 1.02 and the normalized growth (S. cerevisiae deletion strains, locus YPL051W, strain arl3, hits give low values) was 0.916. For the same molecule, the normalized growth (S. cerevisiae deletion strains, locus YPL055C, strain LGE1, hits give low values) was 1, the normalized growth (S. cerevisiae deletion strains, locus YPL078C, strain atp4, hits give low values) was 0.926 and the normalized growth (S. cerevisiae deletion strains, locus YPL106C, strain sse1, hits give low values) was 0.949. The normalized growth (S. cerevisiae deletion strains, locus YPL240C, strain hsp82, hits give low values) was 0.991, the normalized growth (S. cerevisiae deletion strains, locus YPL241C, strain CIN2, hits give low values) was 1 and the normalized growth (S. cerevisiae deletion strains, locus YPL256C, strain CLN2, hits give low values) was 0.981. For the same molecule, the normalized growth (S. cerevisiae deletion strains, locus YPR119W, strain clb2, hits give low values) was 1.02, the normalized growth (S. cerevisiae deletion strains, locus YPR141C, strain kar3, hits give low values) was 1.01 and the normalized growth (S. cerevisiae deletion strains, locus YPR163C, strain tif3, hits give low values) was 1.02. For the same molecule, the normalized growth (S. cerevisiae deletion strains, locus YPR167C, strain met16, hits give low values) was 1.02, the normalized growth (S. cerevisiae deletion strains, strain wtn01, hits give low values) was 1.03 and the normalized growth (S. cerevisiae strains, strain wild type, hits give low values) was 1.
